Test results: PubChem BioAssay (NCI)
The panel holds about 79,000 compounds, 15% with a hit somewhere; the sample as a whole holds those more often. Values without a mark were called inactive. Activity calls are given as the source filed them. No stated cut-off is given here; in the data, active means growth inhibition above about 70%; inactive means the rest.

Assay: NCI Yeast Anticancer Drug Screen. Data for the bub3 strain (AID 167)
Conditions: S. cerevisiae bub3 mutant strain, at 50.0 µM (retest, dose inferred, filed as 5.0), hits give high values
Procedure, shortened: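 Screening used yeast with an engineered genetic alteration affecting cell cycle control. Compound-exposed cultures were compared with vehicle cultures, and reduced growth was taken as inhibition.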

SMILES | growth inhibition
CCCCC#C[I+]c1ccccc1 | 32%
CCOC(=O)C1C(c2cccc(OC)c2O)c2cc3c(cc2OC1(C)N1CCCC1)OCO3 (stereo not drawn) | 25%
Nc1ncnc2nn(C3OC(CO)C(O)C3O)nc12 (stereo not drawn) | 1%
Nc1nc(-c2ccc3c(c2)Sc2ccccc2O3)cs1 | 99% (active)
O=C1C=CC(Nc2cccc([N+](=O)[O-])c2)C1Nc1cccc([N+](=O)[O-])c1 (stereo not drawn) | -4%
O=C(CC(=O)c1ccccc1)CC(=O)c1ccccc1 | 95% (active)
Fc1ccc(CSC(=S)Nc2ccc(Br)cc2)cc1 | 99% (active)
Cc1cc([N+](=O)[O-])c2nnnn2c1 | 28%
CN(c1ccc(C(N)=O)cc1)c1c(O)c2ccccc2[nH]c1=O | 46%
O=C(/C=C\c1cccc2ccccc12)c1ccccn1 | 99% (active)
COc1ccc2c(c1)CCc1c(CO)c(COC(=O)NC(C)C)n(C)c1-2 | 40%
O=C1CC(O)CC(=O)C1=C(O)CCCCCCCCCCc1ccccc1 (stereo not drawn) | 54%
CC1CCN(CCCOC(=O)c2ccccc2)CC1 | 64%
Cc1ccc(S(=O)(=O)OC2COC3C(OS(=O)(=O)c4ccc(C)cc4)COC23)cc1 (stereo not drawn) | -11%
Cc1nn(C(=S)S)c(C)c1N=Nc1cccc(F)c1 | 7%
O=C1C(=Cc2ccccc2O)N=C(c2ccccc2)N1n1c(-c2ccccc2)nc2ccccc2c1=O | 45%
O=C1/C(=C/c2ccccc2)CNC/C1=C\c1ccccc1 | 98% (active)
Cc1cc(Br)c(P(=O)(O)O)cc1[N+](=O)[O-] | 6%
